Test [1] addresses Tyrosine-protein kinase SYK (Homo sapiens) (UniProt P43405). As to conditions: at 10 µM.
Test [2] deals with T1, Mitogen-activated protein kinase kinase kinase 7 (Homo sapiens) (UniProt O43318).
T1 sequence (whole entry): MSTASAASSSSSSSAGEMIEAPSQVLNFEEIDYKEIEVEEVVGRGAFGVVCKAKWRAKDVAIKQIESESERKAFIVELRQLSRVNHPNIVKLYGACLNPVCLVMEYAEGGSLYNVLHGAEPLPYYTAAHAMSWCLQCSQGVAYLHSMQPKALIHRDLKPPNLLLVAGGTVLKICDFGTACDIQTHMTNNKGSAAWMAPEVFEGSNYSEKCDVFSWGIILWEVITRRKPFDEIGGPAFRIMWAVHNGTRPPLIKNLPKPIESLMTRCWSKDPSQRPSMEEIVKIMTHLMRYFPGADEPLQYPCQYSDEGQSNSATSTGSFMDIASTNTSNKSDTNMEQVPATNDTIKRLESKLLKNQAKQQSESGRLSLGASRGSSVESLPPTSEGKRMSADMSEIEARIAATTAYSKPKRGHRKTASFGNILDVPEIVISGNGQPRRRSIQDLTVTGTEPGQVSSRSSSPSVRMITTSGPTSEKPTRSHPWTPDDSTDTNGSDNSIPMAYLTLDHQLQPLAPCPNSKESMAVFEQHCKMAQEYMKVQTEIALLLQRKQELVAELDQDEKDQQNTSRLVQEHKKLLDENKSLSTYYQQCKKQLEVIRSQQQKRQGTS
As to conditions: at 1 µM.

For test [3], the target named is T1, Mitogen-activated protein kinase kinase kinase 7 (Homo sapiens). As to conditions: at 10 µM.
Test [4] deals with T2, Serine/threonine-protein kinase TAO1 (Homo sapiens) (UniProt Q7L7X3).
T2 sequence (whole entry): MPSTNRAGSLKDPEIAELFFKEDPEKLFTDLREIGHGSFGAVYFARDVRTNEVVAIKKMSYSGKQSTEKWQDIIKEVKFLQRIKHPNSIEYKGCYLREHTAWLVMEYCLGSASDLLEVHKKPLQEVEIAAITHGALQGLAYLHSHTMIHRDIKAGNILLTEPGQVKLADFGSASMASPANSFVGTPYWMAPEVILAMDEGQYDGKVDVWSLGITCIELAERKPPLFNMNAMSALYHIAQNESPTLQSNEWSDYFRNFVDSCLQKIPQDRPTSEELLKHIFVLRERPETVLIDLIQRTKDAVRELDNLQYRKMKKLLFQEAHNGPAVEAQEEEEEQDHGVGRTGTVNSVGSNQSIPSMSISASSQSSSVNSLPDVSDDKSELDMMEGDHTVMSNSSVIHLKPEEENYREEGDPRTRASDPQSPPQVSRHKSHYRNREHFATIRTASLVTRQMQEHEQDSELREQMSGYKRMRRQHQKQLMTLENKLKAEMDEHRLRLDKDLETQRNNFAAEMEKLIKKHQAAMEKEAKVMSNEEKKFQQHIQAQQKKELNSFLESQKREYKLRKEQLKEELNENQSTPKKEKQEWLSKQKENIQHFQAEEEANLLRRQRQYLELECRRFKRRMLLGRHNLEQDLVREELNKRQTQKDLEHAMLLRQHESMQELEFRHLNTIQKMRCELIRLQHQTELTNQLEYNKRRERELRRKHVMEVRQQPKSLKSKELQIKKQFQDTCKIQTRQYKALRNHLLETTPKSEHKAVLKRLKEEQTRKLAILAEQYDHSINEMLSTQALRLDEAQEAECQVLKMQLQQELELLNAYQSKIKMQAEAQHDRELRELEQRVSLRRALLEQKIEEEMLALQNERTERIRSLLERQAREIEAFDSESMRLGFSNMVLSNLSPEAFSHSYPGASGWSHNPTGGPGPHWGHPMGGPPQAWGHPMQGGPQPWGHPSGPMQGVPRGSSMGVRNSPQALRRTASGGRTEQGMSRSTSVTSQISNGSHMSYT
To be noted: at 1 µM.

Test [5] concerns the target T2, Serine/threonine-protein kinase TAO1 (Homo sapiens). To be noted: at 10 µM.
In test [6] the target is T3, Serine/threonine-protein kinase TAO2 (Homo sapiens) (UniProt Q9UL54).
T3 sequence (whole entry): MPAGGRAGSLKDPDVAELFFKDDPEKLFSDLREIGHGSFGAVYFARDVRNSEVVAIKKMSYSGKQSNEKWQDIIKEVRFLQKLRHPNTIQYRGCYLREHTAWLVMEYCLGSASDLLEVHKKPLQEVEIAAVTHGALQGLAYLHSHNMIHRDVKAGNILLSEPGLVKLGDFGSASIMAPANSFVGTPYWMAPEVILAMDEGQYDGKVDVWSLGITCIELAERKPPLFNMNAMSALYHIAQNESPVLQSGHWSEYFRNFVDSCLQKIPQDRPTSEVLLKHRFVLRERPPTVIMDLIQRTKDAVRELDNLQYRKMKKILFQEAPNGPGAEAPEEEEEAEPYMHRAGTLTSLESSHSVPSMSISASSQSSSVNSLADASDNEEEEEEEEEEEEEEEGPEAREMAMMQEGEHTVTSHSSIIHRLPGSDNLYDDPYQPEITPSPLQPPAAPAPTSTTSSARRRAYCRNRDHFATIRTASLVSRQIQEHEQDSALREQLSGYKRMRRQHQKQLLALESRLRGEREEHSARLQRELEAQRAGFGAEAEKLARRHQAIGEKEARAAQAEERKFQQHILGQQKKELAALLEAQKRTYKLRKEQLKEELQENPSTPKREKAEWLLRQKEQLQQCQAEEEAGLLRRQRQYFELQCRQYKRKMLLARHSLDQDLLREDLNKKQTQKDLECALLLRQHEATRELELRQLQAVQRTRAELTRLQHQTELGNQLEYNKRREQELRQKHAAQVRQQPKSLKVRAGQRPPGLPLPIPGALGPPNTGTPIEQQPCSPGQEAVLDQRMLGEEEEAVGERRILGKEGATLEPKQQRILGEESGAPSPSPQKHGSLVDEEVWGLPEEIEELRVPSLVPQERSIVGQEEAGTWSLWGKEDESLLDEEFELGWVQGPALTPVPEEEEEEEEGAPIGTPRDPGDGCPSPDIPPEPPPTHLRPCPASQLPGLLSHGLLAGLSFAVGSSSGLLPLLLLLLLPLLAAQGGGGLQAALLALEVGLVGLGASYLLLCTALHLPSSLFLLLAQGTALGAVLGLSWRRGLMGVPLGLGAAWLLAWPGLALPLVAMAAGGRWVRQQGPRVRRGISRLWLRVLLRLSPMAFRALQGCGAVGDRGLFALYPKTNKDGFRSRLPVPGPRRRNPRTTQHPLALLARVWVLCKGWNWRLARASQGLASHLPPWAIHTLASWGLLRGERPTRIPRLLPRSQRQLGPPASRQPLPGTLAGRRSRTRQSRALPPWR
As to conditions: at 1 µM.

The target of test [7] is T3, Serine/threonine-protein kinase TAO2 (Homo sapiens). As to conditions: at 10 µM.
Test [8] deals with T4, Serine/threonine-protein kinase TAO3 (Homo sapiens) (UniProt Q9H2K8).
T4 sequence (whole entry): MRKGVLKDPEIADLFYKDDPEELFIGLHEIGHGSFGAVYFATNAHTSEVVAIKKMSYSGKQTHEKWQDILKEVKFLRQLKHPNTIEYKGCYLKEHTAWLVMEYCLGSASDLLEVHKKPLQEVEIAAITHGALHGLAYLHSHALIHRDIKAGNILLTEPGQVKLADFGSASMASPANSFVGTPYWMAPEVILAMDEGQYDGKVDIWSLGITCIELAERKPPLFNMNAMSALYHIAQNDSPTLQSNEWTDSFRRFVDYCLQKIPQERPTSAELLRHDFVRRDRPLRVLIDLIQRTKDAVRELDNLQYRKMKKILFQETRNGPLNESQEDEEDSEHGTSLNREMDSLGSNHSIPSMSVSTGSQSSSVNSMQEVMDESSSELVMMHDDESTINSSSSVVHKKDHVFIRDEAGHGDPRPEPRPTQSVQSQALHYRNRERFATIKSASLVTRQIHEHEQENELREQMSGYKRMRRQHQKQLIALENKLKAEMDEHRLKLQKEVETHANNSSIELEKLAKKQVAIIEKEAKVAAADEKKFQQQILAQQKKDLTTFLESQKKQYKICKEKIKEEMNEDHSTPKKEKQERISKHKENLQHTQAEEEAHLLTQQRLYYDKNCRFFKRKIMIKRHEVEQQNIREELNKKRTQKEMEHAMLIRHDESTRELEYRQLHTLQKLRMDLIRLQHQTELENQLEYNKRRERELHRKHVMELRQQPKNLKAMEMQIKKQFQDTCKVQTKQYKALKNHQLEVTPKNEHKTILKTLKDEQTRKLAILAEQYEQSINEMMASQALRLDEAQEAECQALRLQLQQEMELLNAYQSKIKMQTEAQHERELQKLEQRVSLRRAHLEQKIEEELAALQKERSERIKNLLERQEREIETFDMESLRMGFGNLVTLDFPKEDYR
As to conditions: at 1 µM.

This passage reports residual activity results from ChEMBL document CHEMBL2218924, “A broad activity screen in support of a chemogenomic map for kinase signalling research and drug discovery” (Biochem J, 2013).

Structures are written as SMILES.

With `O=C(c1cc2cc(O)ccc2[nH]1)c1cc2cc(O)ccc2[nH]1`, the residual activity is 46% in test [1]; 62% in test [2]; 23% in test [3]; 70% in test [4]; 28% in test [5]; 80% in test [6]. Also, the residual activity came out at 32% in test [7] and 66% in test [8].
